RXFP1 agonist = qHTS Assay for Agonists of the Relaxin Receptor RXFP1; Relaxin receptor 1 (Homo sapiens), Q9HBX9; HEK293T-RXFP1 cAMP TR-FRET, 30 min; response scale: percent of porcine relaxin response, buffer zero; Potency, µM (series often up to 57.5 µM), for inactives: top-dose activation, most hits filed as activators; 0.3% of 370,000 active; AID 2676, 2010; note: potency is the fitted concentration of half-maximal effect; % is set by controls: 0 for no effect and ±100 for the full control effect; nearly all actives have a fitted effect of over 60% in size
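Agonist response is measured as cAMP accumulation in an RXFP1-transfected HEK293T line under PDE4 inhibition. Values are scaled between buffer-only and 29 nM porcine relaxin, and EC50s come from standard Hill equation fits.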
ERG Ets-DNA blk = qHTS for Small Molecule Inhibitors of the ERG Ets/DNA interaction; Potency, µM (titrated, usually from 76.9 µM), for the others: at the top dose FP activity, negative = inhibition, actives largely listed as inhibitors; fluorescence polarization, His-ERG Ets domain / labelled DNA; 0.028% of 370,000 active; AID 624246, 2012; Transcriptional regulator ERG (Homo sapiens), P11308; active = well fitted inhibition curve with a large enough effect in the polarisation, with a control signal flat; inconclusive = small, poorly fitted or top-dose-only effect, or effect the other way, or a change in a side signal; inactive = no such curve, though single readings can be large or run the other way; the % refers to the polarisation;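 note: polarization taken with two DNA probes labelled with fluorescein and Texas red; potency is the fitted concentration of half-maximal effect; % of control where 0% means no effect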
Target sequence (P11308 whole entry, looked up, the tested form may be a part): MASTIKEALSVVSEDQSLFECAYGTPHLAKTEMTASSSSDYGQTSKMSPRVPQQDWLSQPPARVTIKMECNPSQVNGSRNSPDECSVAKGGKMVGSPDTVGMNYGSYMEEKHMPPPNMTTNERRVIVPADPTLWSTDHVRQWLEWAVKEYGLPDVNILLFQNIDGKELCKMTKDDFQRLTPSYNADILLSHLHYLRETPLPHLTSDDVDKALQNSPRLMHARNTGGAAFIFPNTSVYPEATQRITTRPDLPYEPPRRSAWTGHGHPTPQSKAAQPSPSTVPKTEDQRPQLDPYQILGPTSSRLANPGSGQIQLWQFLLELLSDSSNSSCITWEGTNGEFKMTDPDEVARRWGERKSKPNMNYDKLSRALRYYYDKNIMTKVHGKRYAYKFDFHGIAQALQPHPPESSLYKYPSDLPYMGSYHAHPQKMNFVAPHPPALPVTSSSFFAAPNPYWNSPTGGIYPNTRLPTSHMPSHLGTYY
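His-tagged ERG Ets domain (1 uM in the protein solution; 300mM KCl, 50mM Tris-HCl, 1mM EDTA, 1mM DTT, pH 7.5) received compound, then a probe mix of 5 nM fluorescein-DNA and 100nM Texas-615-DNA. Fluorescence polarization was read for both dyes.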
miR-21 reporter = qHTS Assay for Modulators of miRNAs and/orActivators of miR-21; HeLa miR-21 FLuc reporter, luciferase, 48 h; Potency, µM (top dose mostly 38.3 µM), inactives show at the top dose activity change, positive = activation, hits mostly activators; 340,000 tested, under 10 active; AID 2288, 2010;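 note: % of control where 0% means no effect; miR-21 action dims this reporter so a rising signal means less miR-21 action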
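HeLa miR-21-FLuc reporter line, endogenous miR-21; 2000 cells/well in DMEM/10% FBS; compound titration up to ~40uM final, 48 h, 37 degree Celsius; luciferase detection reagent, 15 min lysis, CCD luminescence.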
RXFP1 antag = qHTS Assay for Antagonists of the Relaxin Receptor RXFP1 | HEK293-RXFP1, relaxin-stimulated cAMP HTRF, 30 min; stronger effect = lower value | activity change, negative = inhibition, % at 57.5 µM | 0.59% of 350,000 active | Relaxin receptor 1 (Homo sapiens), Q9HBX9;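 active = activity change of -60% or lower, but not beyond a set lower limit; inconclusive = change between -60% and -40%, or beyond the set limit; inactive = change above -40%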; note: % is set by controls: 0 for no effect and ±100 for the full control effect
Mito fusion yeast = qHTS Assay for Small Molecule Inhibitors of Mitochondrial Division or Activators of Mitochondrial Fusion; S. cerevisiae fusion-defective mutant growth rescue, CellTiterGlo 48 h; Potency, µM (top dose mostly 46.1 µM), inactives show at the highest dose growth rescue (activation), actives largely listed as activators; 0.23% of 320,000 active; note: potency is the fitted concentration of half-maximal effect; % of control where 0% means no effect; nearly all actives have a fitted effect of over 45% in size
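Temperature-sensitive fusion-defective S. cerevisiae (e.g. fzo1-1, mgm1-5) were grown with compound in YPEG medium (3% ethanol, 3% glycerol) for 48 hours at 37C. Growth rescue was measured as viability by CellTiterGlo luminescence after 10 minutes at ambient.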
S-ASM inh = Inhibitors of Secretory Acid Sphingomyelinase (S-ASM): qHTS; placental ASM, HMU-PC fluorogenic substrate, 60 min; Potency, µM (titrated, usually from 57.5 µM), for the others: top-dose activity change, negative = inhibition, hits mostly inhibitors; 0.006% of 340,000 active; AID 504937, 2011; note: potency is the fitted concentration of half-maximal effect
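qHTS format. ASM enzyme prepared from human placenta hydrolyses the fluorogenic substrate HMU-PC0 (9 uM final) over 60 min at 37 °C after a 10 min compound preincubation.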
Starred values were filed as active, the others as inactive; i = inactive; ? = inconclusive; / = not tested or not shown; ! = repeats disagree. The list is not random: actives were taken first. Their share in the collection is about 0.72%. Unless noted, calls come from the whole dose curve; as a rule, active = well fitted curve in the direction sought with a large enough effect; inconclusive = small, poorly fitted or top-dose-only effect, or another doubt; inactive = no such curve, though single readings can be large; an effect the other way counts as inactive or inconclusive.

SMILES	RXFP1 agonist	ERG Ets-DNA blk	miR-21 reporter	RXFP1 antag	Mito fusion yeast	S-ASM inh
O=C(CSc1nc(-c2ccc(F)cc2)[nH]c1-c1ccc(F)cc1)Nc1ccc2c(c1)OCO2	2%	16%	?	-60*	/	/
CC(=O)N(C1=C(Cl)C(=O)c2ccccc2C1=O)C1CCCCC1	-3%	9%	?	-99*	0%	-1%
COc1cccc(-n2cc(C(=O)Oc3ccc(F)cc3)c3ccccc3c2=O)c1	-1%	1%	1%	-31	/	/
O=C(NC(=S)Nc1nc(-c2ccccc2)cs1)c1ccco1	2%	7%	-6%	-63*	-2%	-3%
CC(C)CCSc1nc(N)c(C#N)cc1C#N	3%	10%	-15%	17	11µM*	46%
Cc1ccc(CN2C(=O)C(Cc3ccccc3)Nc3ncnc(N4CCN(c5ccccc5)CC4)c32)cc1 (stereo unspecified)	-2%	4%	/	/	11µM*	4%
CCOc1ccc(NC(=O)N2CC3CCCN3c3ccccc32)cc1 (stereo unspecified)	2%	4%	21%	-61*	/	/
Cc1ccnc(Nc2nc(-c3ccc(O)c(O)c3)cs2)c1	1%	-6%	-74%	?	?	-7%
O=C(CCCCCn1c(=O)c2sccc2n(Cc2ccccc2Cl)c1=O)NCc1ccc2c(c1)OCO2	32µM*	5%	-3%	-6	/	/
Cc1ccccc1-c1nc(CS(=O)(=O)CC(=O)NC2CCCCC2C)c(C)o1 (stereo unspecified)	-3%	0%	2%	12	?	-4%
NNC(=O)CSc1nc(-c2ccccc2)nc2c1CCCC2	0%	-10%	1%	-69*	4%	0%
CCc1ccc(NC(=O)CSc2nccn2-c2ccc(F)cc2)cc1	0%	-7%	-11%	10	/	/
COc1cccc(NC(=O)c2cc3c(=O)n(C)c4ccccc4c3n2C)c1	21%	0%	1%	/	/	/
CCS(=O)(=O)c1ncc(Cl)c(C(=O)Nc2ccc(S(=O)(=O)N3CCCC(C)C3)cc2)n1 (stereo unspecified)	2%	22%	?	-119*	-16%	-6%
CC(=O)N1c2ccc(S(=O)(=O)N3CCCC(C(=O)Nc4ccc(F)cc4)C3)cc2CC1C (stereo unspecified)	4%	1%	23%	/	2%	-3%
O=C(NC(=S)N1CCN(c2ccc(Cl)cc2[N+](=O)[O-])CC1)c1cccs1	-1%	7%	-8%	-65*	30%	0%
COc1ccc(CN2C(=O)c3cccnc3C2=O)cc1S(=O)(=O)NCc1ccc(C)o1	16µM*	4%	0%	21	-2%	-1%
CCOC(=O)C1=C(CN(C)Cc2ccccc2)NC(=O)NC1c1ccc(OC(C)C)cc1 (stereo unspecified)	2%	7%	19%	/	/	/
O=C(COCCOCCOCC(=O)Nc1c(I)cc(I)c(C(=O)O)c1I)Nc1c(I)cc(I)c(C(=O)O)c1I	/	/	/	-6	/	/
Cc1ccc(NC(=S)NC(=O)/C=C/c2ccco2)c(O)c1	3%	15%	2%	-63*	-1%	0%
CC(=O)Nc1ccc(NC(=O)c2nc(S(=O)(=O)Cc3ccccc3)ncc2Cl)cc1	-3%	6%	?	?	-8%	0%
CSc1nnc(NC(=O)c2nc(S(=O)(=O)Cc3cccc(C)c3)ncc2Cl)s1	2%	14%	?	-73*	-11%	-2%
O=C(CS(=O)(=O)c1nc(-c2ccc(Cl)cc2)cn1-c1ccccc1)Nc1cccc(Cl)c1	-1%	2%	9%	?	/	/
O=C1c2cccnc2C(=O)N1Cc1ccc(S(=O)(=O)NCc2ccco2)s1	?	3%	-2%	14	14%	-2%
CC(=O)c1cccc(NC(=O)NC2CC(=O)N(c3ccc4c(c3)OCCO4)C2)c1 (stereo unspecified)	1%	6%	/	-4	-11%	2%
SMILES	RXFP1 agonist	ERG Ets-DNA blk	miR-21 reporter	RXFP1 antag	Mito fusion yeast	S-ASM inh
COc1ccc(C2=NN(C(=O)c3cccs3)C(c3ccc(OC)cc3)C2)cc1 (stereo unspecified)	1%	7%	-13%	-20	11µM*	-10%
COc1ccc(-c2noc(Cn3c(=O)c4ccccc4n(CC(=O)Nc4cccc(C(F)(F)F)c4)c3=O)n2)cc1	-1%	?	?	-5	/	/
CCOC(=O)c1ccc(NC(=O)N2CC3CCCN3c3ccccc32)cc1 (stereo unspecified)	0%	0%	-3%	-12	/	/
O=c1c(Cl)c(N/N=C/c2ccc(Cl)cc2)cnn1-c1ccccc1	1%	-14%	-2%	-7	8.9µM*	5%
O=C(/C=C/c1ccc(Cl)cc1)c1cccnc1	2%	-2%	?	/	-6%	-1%
COc1ccc(NC(=S)NC(=O)/C=C/c2ccco2)c(OC)c1	1%	5%	-6%	-81*	-17%	-8%
COc1ccc(Nc2nc3ccc(C)cc3nc2-n2nc(C)cc2C)cc1Cl	5%	-2%	0%	-12	/	/
COc1ccc(C(C)=O)cc1CSc1nnc(Nc2ccc(C)cc2C)s1	2%	13%	-12%	5	16µM*	-2%
CN(C)CCOC(c1ccccc1)c1ccc(Br)cc1 (stereo unspecified)	/	/	/	-31	/	/
CCS(=O)(=O)c1ncc(Cl)c(C(=O)Nc2ccc(C)cc2)n1	1%	2%	?	-78*	-25%	-3%
O=C(COC(=O)COc1ccc(Cl)cc1)NCCNC(=O)COC(=O)COc1ccc(Cl)cc1	0%	-13%	/	-72*	-1%	0%
COCCn1c(=S)[nH]c2cc(C(=O)N3CCc4ccccc4C3)ccc2c1=O	1%	-5%	2%	-66*	2%	1%
COc1cccc(/C=N/Nc2snc(SC)c2C#N)c1O	3%	10%	7%	-12	5µM*	2%
O=Cc1ccc(N2N=C(c3ccccc3)CC2c2ccccc2)cc1 (stereo unspecified)	5%	-8%	-5%	-9	8.9µM*	i
CCN(CC)CCN	/	/	/	-19	/	/
CS(=O)(=O)c1ncc(Cl)c(C(=O)Nc2ccc3ccccc3c2)n1	1%	15%	?	-93*	-21%	2%
COc1ccc(-c2csc(NC(=S)NC(=O)c3ccco3)n2)cc1	2%	0%	-10%	1	0%	-3%
